Data reported in PubChem BioAssay (EPA / NIEHS).
Records with an inconclusive call do not appear. A structure can be active in one record and inactive in another. Calls of active or inactive are those of the source. The calls were made as follows: active = hit-call score of the fitted dose curve at least 0.9, where 1 is the maximum; inconclusive = response in the unintended direction; inactive = score below 0.9.

Assay: CCTE_Shafer_MEA_dev_AB: CCTE's Alamar Blue Assay for Cytotoxicity in the Neural Network Formation Assay, Shafer Lab (AID 2284083);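 also: twelve days of exposure from plating with re-dosing on DIV 5 and 9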
Description: CCTE_Shafer_MEA_dev assay is conducted using Axion Biosystems 48 well microelectrode array (MEA) plates and Maestro recording system. Each well of the MEA plate contains a grid of 16 microelectrodes embedded in the culture surface. Electrically active cells, such as neurons, can be cultured over the electrodes, and electrical activity in these cells can be recorded extracellularly. The spontaneous firing of neurons is captured from each electrode on a microsecond timescale providing both temporally and spatially precise data. […] The CCTE_Shafer_MEA_dev assay uses primary cultures of rat cortical neurons. Recordings are made on days post-plating 5, 7, 9 and 12. As these cultures mature over time, neural networks develop functional activity and form cohesive networks in which electrical activity can be highly coordinated. CCTE_Shafer_MEA_dev_AB is 1 of 19 assay components of the CCTE_Shafer_MEA_dev assay. It measures the resazurin reduction using fluorescence.Data from the assay component CCTE_Shafer_MEA_dev_AB was analyzed into 1 assay endpoint. This assay endpoint, CCTE_Shafer_MEA_dev_AB, was analyzed in the positive analysis fitting direction relative to DMSO as the negative control and baseline of activity. Using a type of viability reporter, loss-of-signal activity can be used to understand cell viability.
On the day prior to culture, each well was coated thoroughly with 150 uL of 0.05% polyethyleneimine (PEI, Sigma Cat P3143) in 50 mM HEPES (Sigma Cat H7523) at a pH of 8. The plate was incubated at 37C for one hour. PEI was rinsed out with 500 uL of sterile water three times. Plates were stored at 4C until the day of culture. This culture was plated at a seeding density of 1.5 x 10^5 cells/well on a 48-well MEA plate, prepared as described above. Cells were administered via a 25 uL media/laminin ([…]; Sigma Cat L2020-1MG) drop directly onto the microelectrode array, as adding the cells with the laminin results in better attachment than pre-coating with laminin. After 2 hours, an additional 475 uL of cortical media was added and the cells returned to the incubator. Exposure starts at day 0 of plating and is continued over twelve days of network development until the experiment is terminated. Cells are fed with fresh medium on DIV 5 and 9, following the recordings on those days. The entire volume of media in the well is exchanged and any vehicle or compound treatment is renewed. Complete details are found in OP-NHEERL/ISTD/SBB/TJS/2015-03-r0 (available on request, email shafer.tim@epa.gov). Measurement of the electrical activity is non-invasive, and recordings can be made from the same plate over multiple different days of the culture. In cortical neurons, this allows for the measurement of extracellular action potentials over the period during which networks form in the MEA plate.

| SMILES | outcome | AC50 |
| --- | --- | --- |
| CC1CCCC1.[C-]#[O+].[C-]#[O+].[C-]#[O+].[Mn] | inactive |  |
| CN[C@]1(c2ccccc2Cl)CCCCC1=O | inactive |  |
| CCC[CH2][Sn]([CH2]CCC)([CH2]CCC)[O][Sn]([CH2]CCC)([CH2]CCC)[CH2]CCC |  | 0.0455 µM (active) |
| CCOP(=O)(O)OCC (tested in a mixture with another compound) | inactive |  |
| CC(=O)[O-].CC(=O)[O-].O.O.O.[Pb+2] |  | 24 µM (active) |
| NCCc1cc(O)c(O)cc1O |  | 9.87 µM (active) |
| CCOP(=O)(OCC)SCSCC | inactive |  |
| COP(=O)(OC)SCN1C(=O)c2ccccc2C1=O | inactive |  |
| Brc1ccc(Oc2ccc(Br)cc2Br)c(Br)c1 | inactive | 8.31 µM (active) |
| Cn1nc(C(F)(F)F)c(CS(=O)(=O)C2=NOC(C)(C)C2)c1OC(F)F |  | 68.9 µM (active) |
| Cc1ccc(OP(=O)(Oc2ccc(C)cc2)Oc2ccc(C)cc2)cc1 (tested in a mixture with another compound) | inactive |  |
| CC1(C)C(C=C(Cl)c2ccc(Cl)cc2)C1C(=O)OC(C#N)c1ccc(F)c(Oc2ccccc2)c1 (centres undefined) |  | 17.1 µM (active) |
| C[n+]1ccc(-c2cc[n+](C)cc2)cc1 |  | 2.34 µM (active) |
| c1ccc2cc3c(cc2c1)-c1cccc2cccc-3c12 | inactive |  |
| CC1(C)C(C=C(Cl)Cl)C1C(=O)O[C@H](C#N)c1cccc(Oc2ccccc2)c1 (some centres undefined) |  | 5.41 µM (active) |
| CCOP(=O)(Oc1cnc(C(C)(C)C)nc1)OC(C)C (centres undefined) |  | 11.7 µM (active) |
| CCCCC(CC)COC(=O)c1cc(Br)c(Br)c(Br)c1Br (centres undefined) |  | 15.1 µM (active) |

| SMILES | outcome | AC50 |
| --- | --- | --- |
| O=[As]O |  | 1.82 µM (active) |
| CCOP(=O)(OCC)SCSC(C)(C)C |  | 90.6 µM (active) |
| C/C(=C/C=C/[C@@H](C)C(=O)O)[C@H]1CN[C@H](C(=O)O)[C@H]1CC(=O)O | inactive |  |
| [CH3][Sn]([CH3])[CH3] |  | 1.58 µM (active) |
| C[n+]1ccc(-c2ccccc2)cc1 | inactive |  |
| CN1C(=O)CN=C(c2ccccc2)c2cc(Cl)ccc21 | inactive |  |
| O.O.O.O.O.[Cd+2].[Cd+2].[Cl-].[Cl-].[Cl-].[Cl-] |  | 0.458 µM (active) |
| [Cd+2].[Cl-].[Cl-] |  | 1.21 µM (active) |
| CP(=O)(O)CC[C@H](N)C(=O)O | inactive |  |
| O=C(O)CNCP(=O)(O)O | inactive |  |
| Brc1ccc(Oc2cc(Br)c(Br)cc2Br)c(Br)c1 |  | 13.6 µM (active) |
| CC1(C)[C@@H](C=C(Cl)Cl)[C@@H]1C(=O)O[C@@H](C#N)c1ccc(F)c(Oc2ccccc2)c1 | inactive |  |
| C#CCN(C)[C@H](C)Cc1ccccc1 | inactive |  |
| [CH3][Hg][Cl] |  | 0.283 µM (active) |
| CC(=O)[O-].[Tl+] | inactive |  |
| CCOP(=O)(OCC)OC(Cl)C(Cl)(Cl)Cl (centres undefined) |  | 2.24 µM (active) |
